Rows were chosen to be rich in hits. Some 0.18% of all compounds tested hit in one or more screens of this group.
USP2a inhib: USP2a (human) protease inhibition | O75604 | 60,000 compounds, 0.1% hits | USP2a enzymatic assay, qHTS inhibition | Potency, µM (top dose mostly 38.3 µM), inactives show at the highest dose activity change, negative = inhibition, actives largely listed as inhibitors; note: potency is the fitted concentration of half-maximal effect; nearly all actives have a fitted effect of over 60% in size
Target sequence (O75604 whole entry, looked up): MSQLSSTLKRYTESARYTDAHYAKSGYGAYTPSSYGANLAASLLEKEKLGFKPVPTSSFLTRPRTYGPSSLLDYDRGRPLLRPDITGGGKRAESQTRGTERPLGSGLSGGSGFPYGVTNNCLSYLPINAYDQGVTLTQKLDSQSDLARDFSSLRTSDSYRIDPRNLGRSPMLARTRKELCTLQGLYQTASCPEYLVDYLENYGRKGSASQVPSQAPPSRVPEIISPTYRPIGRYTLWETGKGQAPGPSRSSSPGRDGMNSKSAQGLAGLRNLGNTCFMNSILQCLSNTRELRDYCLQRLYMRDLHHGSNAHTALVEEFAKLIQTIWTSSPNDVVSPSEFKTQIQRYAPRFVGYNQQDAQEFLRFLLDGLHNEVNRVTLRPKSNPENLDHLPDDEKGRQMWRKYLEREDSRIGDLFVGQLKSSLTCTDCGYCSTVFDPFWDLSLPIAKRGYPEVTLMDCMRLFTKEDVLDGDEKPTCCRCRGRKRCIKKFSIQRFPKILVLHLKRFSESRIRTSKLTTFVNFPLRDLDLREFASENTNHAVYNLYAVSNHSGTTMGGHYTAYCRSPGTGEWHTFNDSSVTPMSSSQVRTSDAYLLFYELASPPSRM
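USP2 core (20 nM final) was preincubated with compound for 30 min at RT in 20 mM Tris-HCl pH 8.0, 2 mM CaCl2, 2 mM beta-mercaptoethanol; Ub-PLA2 (20 nM) plus NBD C6-HPC (20 uM) then added, fluorescence read after 2.5 h.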
GFP derepression: derepresses silenced GFP locus in mouse C127i cells | mouse C127i GFP locus derepression, cytometry, 30 h | Potency, µM (highest dose often 46.1 µM), without a hit: at the highest dose GFP derepression (activation) | 68,000 compounds, 0.09% hits; note: % of control where 0% means no effect
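Murine C127i mammary cells carrying a silenced, stably integrated CMV-driven GFP reporter were treated with compound for 30 hours at 37 C. After PBS washes, GFP-positive cells were counted by laser-scanning microplate cytometry.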
UbGFP stabilizer: inhibits proteasome, raising ubiquitin-GFP reporter fluorescence. Ubiquitin-GFP reporter cells, proteasome inhibition, GFP fluorescence; response scale: untreated = 0%, 10 µM MG-132 = 100%. 67,000 tested, under 10 active. Potency, µM (doses to about 45.9 µM), without a hit: top-dose activation (GFP accumulation), hits mostly activators; active = well fitted activation curve with a large enough effect, not every such curve was filed as active; inconclusive = small, poorly fitted or top-dose-only effect, or another doubt; inactive = no such curve, though single readings can be large or run the other way; note: potency is the fitted concentration of half-maximal effect
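Proteasome block read as GFP accumulation: ubiquitin(G76V)-GFP U2OS cells exposed to compound (2.9 nM–46 uM) for 4 hr at 37 C. Normalization used untreated cells as 0% and 10 uM MG-132 as 100%; concentration-response curves fitted.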
HBB splice mod: modulators of hemoglobin beta chain splicing; HBB splicing reporter cell assay, activation; EGFP reporter with mutant IVS2-654 intron; response scale: normalised to 500 nM splice-correcting PNA; Potency, µM (titrated, usually from 46.1 µM), inactives show top-dose activation, hits mostly activators; 65,000 compounds, 0.06% hits; note: potency is the fitted concentration of half-maximal effect; 0% is about no effect
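Compounds were applied for 2 days to HeLa EGFP-654 cells, 500/well in Optimem with 2% FCS. The reporter's EGFP is disrupted by mis-splicing of beta-globin intron IVS2-654. Readout: summed well GFP fluorescence from 488 nm laser scanning; reference was 500 nM antisense […] 654 PNA.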
Imprint erasure: inducers of genomic imprint erasure in mouse ES cells; Potency, µM (titrated, usually from 60.7 µM), without a hit: at the highest dose activity change, positive = activation, hits mostly activators; AID 1948; mouse ES Peg3-LacZ reporter, beta-gal luminescence, 40 h; 110,000 compounds, 0.02% hits; note: potency is the fitted concentration of half-maximal effect
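Gelatin-coated wells received 300 freshly trypsinized female ES cells with a Peg3LacZ-Neo reporter on the maternal allele, then incubated 40 hours at 37C. BetaGlo was added for 5 minutes at room temperature before a single luminescence read.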
IkB signaling: suppresses IkB signaling in ABC-DLBCL reporter cells | Potency, µM (series often up to 57.1 µM), inactives show at the highest dose IkBa stabilization activation | ABC-DLBCL IkBa-CBG/CBR dual luciferase ratio, 4 h; response scale: scaled: untreated 0%, proteasome inhibitor 100% | 110,000 compounds, 0.04% hits | AID 445; active = well fitted curve in the direction sought with a large enough effect in the signal ratio, not every such curve was filed as active; inconclusive = small, poorly fitted or top-dose-only effect, or a change in a side signal; the % refers to the signal ratio;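 note: potency is the fitted concentration of half-maximal effect; the direction sought is a rising ratio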
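In this assay, an IκBα–CBG68 fusion accumulates when IKK-driven degradation is blocked; native CBR normalizes for cell number. OCI-Ly3 cells were treated 4 h with compound and doxycycline, then green and red light read after Chroma-Glo addition.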
* = called active by the depositor; ? = inconclusive; . = no result given; [ ] = remark or other dose. Unless noted, calls come from the whole dose curve; as a rule, active = well fitted curve in the direction sought with a large enough effect; inconclusive = small, poorly fitted or top-dose-only effect, or another doubt; inactive = no such curve, though single readings can be large; an effect the other way counts as inactive or inconclusive.

SMILES	USP2a inhib	GFP derepression	UbGFP stabilizer	HBB splice mod	Imprint erasure	IkB signaling
CCCc1ccc(Oc2cn[nH]c2-c2ccc(O)cc2O)cc1	3.98µM*	0.0%	1.2%[9.17 µM]	-1.3%[0.0738 µM]	-23.2%	?
CCn1c(SCC(=O)c2c[nH]c3ccccc23)nnc1-c1cccs1	3.5%	20µM*	11.7%	?	-27.4%	4.0%
CC(=O)[C@H]1CC[C@@H]2[C@]1(C)CC=C1[C@]23C=C[C@]2(C[C@H](O)CC[C@@]12C)[C@H](C(=O)O)[C@@H]3C(=O)O	.	2.3%[9.22 µM]	1.3%[9.17 µM]	0.4%[9.22 µM]	.	1.5%[11.4 µM]
CC(=O)c1ccc2c3c(cccc13)C(=O)N(c1c(C)nn(C)c1C)C2=O	.	2.3%	-4.1%	-0.4%[57.5 µM]	2.1%	0.5%
COc1cc2nc(=S)n3[nH]c(CCn4nc(C)cc4C)nc3c2cc1OC	15.0%	10µM*	-9.4%	-0.9%	-22.9%	0.8%
CCOc1ccc(-c2cc(CCCC(=O)Nc3cccc(OC)c3)no2)cc1	.	.	12.3%	-0.3%	-45.0%	3.16µM*
CN1[C@@H]2CC[C@@H]1CC(OC(=O)[C@H](CO)c1ccccc1)C2 (stereo not given in full)	.	.	.	.	9.5%	.
CC(C)(C)c1cc(C(C)(C)C)c2oc(=O)c(-c3nc4ccccc4[nH]3)cc2c1	.	.	.	.	-14.9%[10.9 µM]	?
C=CCn1c(=O)c(C(=O)NCCNCC)c(O)c2ccccc21	12.6µM*	-0.1%	5.7%	.	2.1%	3.1%
CC(C)(C)CC(C)(C)c1ccc(O)c(Cc2ccc(Cl)cc2Cl)c1	10µM*	.	.	.	-34.5%	.
Nn1c(COc2ccccc2)nnc1SCc1cc(=O)[nH]c2ccccc12	4.9%	0.0%	-2.5%	1.8%	6.2%	0.5%
Oc1cc(CN2COc3ccccc32)c(O)cc1CNC1CCCCC1	.	9.2%[9.22 µM]	1.5%[9.17 µM]	4.7%[9.22 µM]	-2.4%[10.9 µM]	3.1%[11.4 µM]
Cn1c(=O)n(C)c2cc(NS(=O)(=O)c3ccc4c(c3)CCCC4)ccc21	17.6%	9.7%	-4.2%	-2.1%	-15.5%	7.94µM*
O=S1(=O)Nc2c(ccc3cccnc23)-c2ccccc21	19.3%	0.5%	3.9%	4.6%[1.84 µM]	-32.3%	0.794µM*
Oc1ccc(Cl)cc1Cc1cc(Cl)cc(Cc2cc(Cl)ccc2O)c1O	.	-3.4%[9.22 µM]	1.2%[9.17 µM]	0.3%[9.22 µM]	-5.5%[10.9 µM]	?
CCN(CC)c1ccc2cc(-c3nc(-c4ccc(Cl)cc4Cl)cs3)c(=O)oc2c1	.	.	.	.	-5.2%[10.9 µM]	-0.5%
COc1cccc(CNC(=O)c2ccc(-c3nc(COc4ccccc4)c(C)o3)cc2)c1	.	.	.	.	?	-0.6%
